# Compound activity (PubChem)
# Many of the other results were omitted from the sample, so hits are more common in it than they were.
# Artemis endo inh – Artemis (human) endonuclease inhibition. 30,000 tested, 0.78% active. AID 686954. Q96SD1. inhibition, % at 10 µM. recombinant Artemis, quenched FAM hairpin cleavage fluorescence;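 active = at 10 µM dose, at least 30% inhibition, measured as corrected fluorescence normalized to stimulator and neutral control wells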
# Target sequence (Q96SD1 whole entry, looked up): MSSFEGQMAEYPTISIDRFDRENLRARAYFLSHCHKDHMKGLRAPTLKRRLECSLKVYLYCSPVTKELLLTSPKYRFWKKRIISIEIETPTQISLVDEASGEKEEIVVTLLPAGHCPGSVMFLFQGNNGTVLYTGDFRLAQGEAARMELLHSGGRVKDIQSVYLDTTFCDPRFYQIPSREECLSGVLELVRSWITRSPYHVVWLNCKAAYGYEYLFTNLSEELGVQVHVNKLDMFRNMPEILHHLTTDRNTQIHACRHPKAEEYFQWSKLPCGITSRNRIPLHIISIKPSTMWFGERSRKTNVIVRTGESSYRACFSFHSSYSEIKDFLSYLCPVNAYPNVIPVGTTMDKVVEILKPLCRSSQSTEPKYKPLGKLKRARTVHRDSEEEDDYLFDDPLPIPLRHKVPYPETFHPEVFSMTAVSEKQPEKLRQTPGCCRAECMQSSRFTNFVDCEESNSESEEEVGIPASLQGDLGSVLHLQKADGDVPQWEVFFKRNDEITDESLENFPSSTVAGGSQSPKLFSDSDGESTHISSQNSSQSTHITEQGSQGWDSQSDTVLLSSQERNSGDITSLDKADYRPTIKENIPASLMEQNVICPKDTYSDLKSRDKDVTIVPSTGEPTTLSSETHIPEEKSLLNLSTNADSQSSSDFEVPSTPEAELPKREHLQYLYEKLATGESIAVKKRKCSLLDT
# Numbers stand for hits; - = inactive.
SMILES,Artemis endo inh
CO/N=C(/CS(=O)(=O)c1ccc(C)cc1)c1ccc(OC)cc1,-
O=C(N/N=C\c1ccc(COc2ccc([N+](=O)[O-])cc2)o1)c1ccc(Cl)cc1,-
COc1cc2c(cc1OC)C1=NC(=O)CN1C(SCc1ccccc1)=N2,-
CCOC(=O)CN1C(=O)C2Cc3ccccc3CN2C1=S (configuration not stated),-
CC(C)CC(=O)NC(NCC1CCCO1)C(Cl)(Cl)Cl (configuration not stated),-
CCCOc1ccc(N)cc1N,31.0
Cc1ccc(S(=O)(=O)N(C)CCCC(=O)n2nc(C)cc2C)cc1,-
COc1cccc(C(C(=O)NC2CCCC2)N(Cc2ccc(C)cc2)C(=O)c2ccco2)c1OC (configuration not stated),-
CCCCCCn1cnc2c(c1=O)c1nc3ccccc3nc1n2Cc1cccs1,-
CCOc1cc(-c2ccc(N)c(OCC)c2)ccc1N,-
C=CCOC(=O)c1cc(-c2ccc(/C=C3\C(=O)NC(=O)C(C#N)=C3C)o2)ccc1Cl,35.6
Cc1ccc(C(=O)c2c(C)oc3c2C(=O)C(=O)c2ccccc2-3)cc1,55.0
CO/N=C(/CNC(=O)c1ccc(F)cc1)c1ccc(Cl)cc1,-
O=c1c2c(-c3ccco3)csc2nc(SCc2cn3cccnc3n2)n1-c1ccccc1,31.1
CCC(=O)N(C)/C=C1\Sc2ccccc2C1=O,-
O=C(c1ccc(O)cc1)c1ccc(Cl)cc1,-
c1ccc(-c2nc(N3CCCCCC3)c3ccccc3n2)nc1,78.2
CCN1N=C(c2ccccc2)Cn2c1nc1ccccc12,-
Nc1[nH]nc2nc(NCc3ccccc3)c3c(c12)CCN(Cc1ccccc1)C3,-
Cc1oc2c(c1C(=O)c1ccc(Cl)cc1)C(=O)C(=O)c1ccccc1-2,50.4
O=C(Nc1nc2n(n1)C(c1ccccc1)C=C(c1ccccc1)N2)c1ccco1 (configuration not stated),-
N#Cc1c(NCCN)nc(NCc2ccccc2)c2c1CCN(Cc1ccccc1)C2,58.0
O=C(CN(C1CCCCC1)C1CCCCC1)N1CCc2ccccc2C1,-
C=CCn1c(CNc2ccccc2)nnc1SCC(=O)N/N=C/c1ccccc1O,-
Oc1c(Br)cc(Br)cc1/C=N/c1nc2c(s1)CCCC2,-
SMILES,Artemis endo inh
CCc1ccc(NC(=O)C(=O)NCCN2CCN(C(=O)c3ccco3)CC2)cc1,-
CCOC(=O)C(C(=O)Nc1ccc(C)cc1)C1CCCCC1 (configuration not stated),-
COc1cc(-c2nnc(SCC3(c4ccc(Br)cc4)OCCO3)o2)cc(OC)c1OC,-
O=C(COC(=O)C1CC1)NCc1ccccc1Cl,-
CCN(CC)C(=O)c1sc(NC(=O)c2ccc(C)c([N+](=O)[O-])c2)c(C#N)c1C,-
COc1cc(C=O)ccc1OCCOCCOc1c(C)cc(Cl)cc1Cl,-
COC(=O)c1cc(C#N)c(Oc2ccc(F)cc2)nc1C,-
Cc1ccc(C(=O)c2ccccc2C(=O)O)s1,-
COc1ccc(-c2c(C#N)c(SCC(=O)Nc3ccccc3)nc3c2CCCC3)cc1,-
O=C(CCCSc1ccccc1)Nc1nc(-c2ccccn2)cs1,57.9
Cc1noc(C)c1CSc1nc2ccccc2c(=O)n1-c1ccccc1,-
O=C(O)c1ccccc1C(=O)c1cccs1,-
COc1ccc(N=CC2=C(O)c3ccccc3C2=O)cc1,-
COC(=O)c1c(C(=O)OC)c2ccncn2c1Cl,-
Cc1ccc(O)c(N=CC2=C(O)c3ccccc3C2=O)c1,38.0
CCOc1ccc(OCC)c(NC(=O)C2CCCN(S(=O)(=O)c3cccs3)C2)c1 (configuration not stated),-
CCOC(=O)C1=C(CSc2nc(-c3ccccc3)ccc2C#N)OC(N)=C(C#N)C1c1ccc(OC)cc1 (configuration not stated),-
COC(=O)c1cccc(NC(=O)CCCOc2cccc(C)c2)c1,-
CCN(CC)c1ccc(NC(=O)CSc2nc3ccccc3c(=O)[nH]2)cc1,-
COc1ccc(-c2nnc(SCC(=O)Nc3sc4c(c3C#N)CCC4)n2CC2CCCO2)cc1 (configuration not stated),41.6
Cc1ccc(C(=O)Nc2ccc3cn[nH]c3c2)cc1S(=O)(=O)N1CCCCC1,-
COc1cc(OC)c(C(=O)Nc2cccc(C(C)=O)c2)cc1OC,-
COc1ccc2nc(NC(=O)C3CCCN(S(=O)(=O)c4cccs4)C3)sc2c1 (configuration not stated),39.5
CCNc1nc2nonc2nc1NCC,-
COc1ccc(-c2nnc(SCC(=O)NC(C)C)n2CC2CCCO2)cc1OC (configuration not stated),-
SMILES,Artemis endo inh
CNC(=O)/C(=C\c1ccc([N+](=O)[O-])cc1)NC(C)=O,-
O=c1c2ccccc2nc(SCc2cn3ccsc3n2)n1-c1ccc(F)cc1,-
Cc1ccc(Nc2nc3c(c(=O)[nH]c(=O)n3C)n2Cc2ccc(F)cc2)cc1,-
COc1ccc(C2CC(c3ccccc3)n3nc(NC(=O)c4cccs4)nc3N2)cc1 (configuration not stated),58.6
Cc1ccc(C)n1-c1sccc1C(=O)O,32.8
CCOC(=O)N1CCN(c2nc3ccccc3nc2C(C#N)S(=O)(=O)c2ccc(C)cc2)CC1 (configuration not stated),32.7
c1ccc2c(SCc3cn4cccnc4n3)ncnc2c1,-
O=S(=O)(Nc1nc2ccccc2nc1NCc1ccco1)c1ccc(Cl)cc1,-
O=C(NCC1c2ccccc2CCN1C(=O)CN1C(=O)c2ccccc2C1=O)C1CCCCC1 (configuration not stated),-
COc1cccc(-c2nc(-c3ccc(NC(=O)c4cccs4)cc3)no2)c1,-
O=C1C(C=Nc2ccccc2)=C(O)c2ccccc21,-
CCOC(=O)c1c(C)oc2c1c(C(c1cccnc1)N1CCOCC1)c(O)c1ccccc12 (configuration not stated),-
CCc1ccc(C(=O)Nc2cc3c(cc2Cl)OCCCO3)cc1,-
Fc1ccc(C2=Nn3c(nnc3-c3n[nH]c4c3CCC4)SC2)cc1,-
CC(=O)C1=NN(c2ccccc2)C2(S1)S/C(=C\c1ccccc1)C(=O)N2c1ccccc1 (configuration not stated),-
O=C(Cn1cnc2ccc(Br)cc2c1=O)c1cccs1,-
Cc1ccc(S(=O)(=O)N2CCN(CC(=O)NC(=O)NCc3ccccc3)CC2)cc1C,-
Cc1nc2c(c(=O)n1CCC1=CCCCC1)c1nc3ccccc3nc1n2/N=C/c1ccco1,41.1
Cc1ccc(CC(=O)N2CCN(c3ccccn3)CC2)cc1,-
Cc1cccc(NC(=S)NN(Cc2ccccc2)c2ccccc2)c1C,-
CCCC(=O)c1c[nH]c(C(=O)NCc2ccco2)c1,-
COc1cccc(-c2nnc(SCC(=O)N3CCOCC3)o2)c1,-
Cc1cccc(-n2cnc3c(c2=O)c2nc4ccccc4nc2n3Cc2ccco2)c1,-
COC(=O)Oc1ccc(/C=N/NC(=O)CN(c2ccccc2Cl)S(C)(=O)=O)cc1OC,-
Oc1ccc2ccccc2c1C=Nc1ccccc1-c1nc2ccccc2[nH]1,-
